Measured values published in PubChem BioAssay AID1159580 (chemical genetic matrix, 2015).
“And” between values parts separate entries of the source, which are not always exact repeats. Equal values may be shown once. Hit rate of the full screen: of about 5,500 compounds, about 2,000 (36%) were called active. Another 18% or so got no clear call; they are omitted. Rule as the data show it: active = normalized growth mostly below about 0.91 (no sharp cut-off); inconclusive = no clear call, values can overlap the other calls; inactive = mostly above about 0.92. The list shows a part of the results. Some compounds were tested as several samples or in several runs, with calls that do not always agree.

Experiment: chemical genetic growth profiling, strain panel (AID 1159580);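 also: tested at 20 µM; growth read once vehicle control cultures reached saturation at 30 °C; 1 = growth at the plate median or of vehicle wells; lower values mean less growth of the strain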
Settings: growth OD

Oc1ccc(O)cc1
normalized growth (S. cerevisiae deletion strains, locus YAL013W, strain DEP1, stronger effect = lower value): 0.989 (inactive) and 0.9 (active) | normalized growth (S. cerevisiae deletion strains, locus YAL040C, strain CLN3, stronger effect = lower value): 1.1 (inactive) | normalized growth (S. cerevisiae deletion strains, locus YBR021W, strain FUR4, stronger effect = lower value): 0.688 (active) | normalized growth (S. cerevisiae deletion strains, locus YBR229C, strain ROT2, stronger effect = lower value): 1.02 (inactive) | normalized growth (S. cerevisiae deletion strains, locus YCL029C, strain bik1, stronger effect = lower value): 1.04 (inactive) | normalized growth (S. cerevisiae deletion strains, locus YCL061C, strain MRC1 (second series), stronger effect = lower value): 0.978 (inactive) | normalized growth (S. cerevisiae deletion strains, locus YDL035C, strain GPR1, stronger effect = lower value): 0.9 (inactive) | normalized growth (S. cerevisiae deletion strains, locus YDL074C, strain BRE1, stronger effect = lower value): 0.96 (inactive) | normalized growth (S. cerevisiae deletion strains, locus YDL101C, strain DUN1, stronger effect = lower value): 1.02 (inactive) | normalized growth (S. cerevisiae deletion strains, locus YDL134C, strain PPH21, stronger effect = lower value): 0.987 (inactive) | normalized growth (S. cerevisiae deletion strains, locus YDL185W, strain tfp1, stronger effect = lower value): 1.01 (inactive) | normalized growth (S. cerevisiae deletion strains, locus YDL192W, strain arf1, stronger effect = lower value): 1.02 (inactive) | normalized growth (S. cerevisiae deletion strains, locus YDR101C, strain arx1, stronger effect = lower value): 1.03 (inactive) | normalized growth (S. cerevisiae deletion strains, locus YDR150W, strain NUM1, stronger effect = lower value): 1.01 (inactive) and 0.953 (inactive) | normalized growth (S. cerevisiae deletion strains, locus YDR162C, strain NBP2, stronger effect = lower value): 0.987 (inactive) | normalized growth (S. cerevisiae deletion strains, locus YDR318W, strain mcm21, stronger effect = lower value): 1 (inactive) | normalized growth (S. cerevisiae deletion strains, locus YDR363W, strain ESC2, stronger effect = lower value): 0.997 (inactive) | normalized growth (S. cerevisiae deletion strains, locus YDR388W, stronger effect = lower value): 0.999 (inactive) | normalized growth (S. cerevisiae deletion strains, locus YDR502C, strain sam2, stronger effect = lower value): 1.02 (inactive) | normalized growth (S. cerevisiae deletion strains, locus YEL061C, strain CIN8, stronger effect = lower value): 1.02 (inactive) | normalized growth (S. cerevisiae deletion strains, locus YER002W, strain NOP16, stronger effect = lower value): 1 (inactive) | normalized growth (S. cerevisiae deletion strains, locus YER110C, stronger effect = lower value): 1.04 (inactive) | normalized growth (S. cerevisiae deletion strains, locus YER155C, strain BEM2, stronger effect = lower value): 1.02 (inactive) | normalized growth (S. cerevisiae deletion strains, locus YER167W, strain BCK2, stronger effect = lower value): 0.926 (inactive) | normalized growth (S. cerevisiae deletion strains, locus YGL078C, strain dbp3, stronger effect = lower value): 1.03 (inactive) | normalized growth (S. cerevisiae deletion strains, locus YGL086W, strain mad1, stronger effect = lower value): 0.985 (inactive) | normalized growth (S. cerevisiae deletion strains, locus YGL248W, strain PDE1, stronger effect = lower value): 0.975 (inactive) | normalized growth (S. cerevisiae deletion strains, locus YGR078C, strain PAC10, stronger effect = lower value): 0.858 (inactive) and 1.01 (inactive) | normalized growth (S. cerevisiae deletion strains, locus YGR135W, strain pre9, stronger effect = lower value): 0.964 (inactive) | normalized growth (S. cerevisiae deletion strains, locus YGR229C, strain SMI1, stronger effect = lower value): 0.637 (active) | normalized growth (S. cerevisiae deletion strains, locus YGR252W, strain gcn5, stronger effect = lower value): 0.765 (active) | normalized growth (S. cerevisiae deletion strains, locus YHR030C, strain SLT2, stronger effect = lower value): 1 (inactive) and 1.03 (inactive) | normalized growth (S. cerevisiae deletion strains, locus YHR079C, strain IRE1 (second series), stronger effect = lower value): 1 (inactive) | normalized growth (S. cerevisiae deletion strains, locus YHR079C, strain IRE1, stronger effect = lower value): 1.05 (inactive) | normalized growth (S. cerevisiae deletion strains, locus YHR094C, strain hxt1, stronger effect = lower value): 1.01 (inactive) | normalized growth (S. cerevisiae deletion strains, locus YHR129C, strain ARP1, stronger effect = lower value): 1.01 (inactive) | normalized growth (S. cerevisiae deletion strains, locus YHR200W, strain rpn10, stronger effect = lower value): 1 (inactive) | normalized growth (S. cerevisiae deletion strains, locus YIL066C, strain RNR3, stronger effect = lower value): 0.993 (inactive) | normalized growth (S. cerevisiae deletion strains, locus YIL073C, strain SPO22, stronger effect = lower value): 0.82 (inactive) | normalized growth (S. cerevisiae deletion strains, locus YIL125W, strain kgd1, stronger effect = lower value): 1.03 (inactive) | normalized growth (S. cerevisiae deletion strains, locus YIR030C, strain dcg1, stronger effect = lower value): 1.06 (inactive) | normalized growth (S. cerevisiae deletion strains, locus YJL095W, strain BCK1, stronger effect = lower value): 0.968 (inactive) and 1.01 (inactive) | normalized growth (S. cerevisiae deletion strains, locus YJL134W, strain LCB3, stronger effect = lower value): 1.02 (inactive) | normalized growth (S. cerevisiae deletion strains, locus YJL168C, strain set2, stronger effect = lower value): 1.02 (inactive) | normalized growth (S. cerevisiae deletion strains, locus YJL187C, strain SWE1 (second series), stronger effect = lower value): 1.01 (inactive) | normalized growth (S. cerevisiae deletion strains, locus YJR043C, strain POL32, stronger effect = lower value): 0.86 (inactive) | normalized growth (S. cerevisiae deletion strains, locus YJR066W, strain TOR1, stronger effect = lower value): 1.02 (inactive) | normalized growth (S. cerevisiae deletion strains, locus YJR075W, strain HOC1, stronger effect = lower value): 0.951 (inactive) | normalized growth (S. cerevisiae deletion strains, locus YKL009W, strain mrt4, stronger effect = lower value): 1.03 (inactive) | normalized growth (S. cerevisiae deletion strains, locus YKL068W, stronger effect = lower value): 1.01 (inactive) | normalized growth (S. cerevisiae deletion strains, locus YKL085W, strain MDH1 (second series), stronger effect = lower value): 1.02 (inactive) | normalized growth (S. cerevisiae deletion strains, locus YKL085W, strain MDH1, stronger effect = lower value): 1.02 (inactive) | normalized growth (S. cerevisiae deletion strains, locus YKL190W, strain CNB1, stronger effect = lower value): 1 (inactive) | normalized growth (S. cerevisiae deletion strains, locus YKR001C, strain vps1, stronger effect = lower value): 0.927 (inactive) | normalized growth (S. cerevisiae deletion strains, locus YLR039C, strain RIC1, stronger effect = lower value): 0.904 (inactive) | normalized growth (S. cerevisiae deletion strains, locus YLR058C, strain SHM2, stronger effect = lower value): 1.01 (inactive) | normalized growth (S. cerevisiae deletion strains, locus YLR102C, strain apc9, stronger effect = lower value): 1.03 (inactive) | normalized growth (S. cerevisiae deletion strains, locus YLR113W, strain HOG1, stronger effect = lower value): 1.04 (inactive) | normalized growth (S. cerevisiae deletion strains, locus YLR262C, strain YPT6, stronger effect = lower value): 0.843 (inactive) | normalized growth (S. cerevisiae deletion strains, locus YLR268W, strain sec22, stronger effect = lower value): 0.98 (inactive) | normalized growth (S. cerevisiae deletion strains, locus YLR330W, strain CHS5, stronger effect = lower value): 1.01 (inactive) | normalized growth (S. cerevisiae deletion strains, locus YLR342W, strain FKS1 (second series), stronger effect = lower value): 0.801 (inactive) | normalized growth (S. cerevisiae deletion strains, locus YLR371W, strain rom2, stronger effect = lower value): 1.03 (inactive) | normalized growth (S. cerevisiae deletion strains, locus YLR418C, strain cdc73, stronger effect = lower value): 0.845 (inactive) | normalized growth (S. cerevisiae deletion strains, locus YML016C, strain PPZ1, stronger effect = lower value): 1.01 (inactive) | normalized growth (S. cerevisiae deletion strains, locus YML032C, strain rad52, stronger effect = lower value): 0.937 (inactive) | normalized growth (S. cerevisiae deletion strains, locus YML124C, strain tub3, stronger effect = lower value): 1.03 (inactive) | normalized growth (S. cerevisiae deletion strains, locus YMR078C, strain ctf18, stronger effect = lower value): 1.04 (inactive) | normalized growth (S. cerevisiae deletion strains, locus YMR223W, strain ubp8, stronger effect = lower value): 0.996 (inactive) | normalized growth (S. cerevisiae deletion strains, locus YMR263W, strain SAP30, stronger effect = lower value): 0.989 (inactive) | normalized growth (S. cerevisiae deletion strains, locus YMR307W, strain GAS1, stronger effect = lower value): 0.716 (inactive) and 0.967 (inactive) | normalized growth (S. cerevisiae deletion strains, locus YNL067W, strain RPL9B, stronger effect = lower value): 0.933 (inactive) | normalized growth (S. cerevisiae deletion strains, locus YNL128W, strain TEP1, stronger effect = lower value): 1.02 (inactive) | normalized growth (S. cerevisiae deletion strains, locus YNL153C, strain GIM3, stronger effect = lower value): 0.995 (inactive) | normalized growth (S. cerevisiae deletion strains, locus YNL175C, strain NOP13, stronger effect = lower value): 1 (inactive) | normalized growth (S. cerevisiae deletion strains, locus YNL183C, strain NPR1, stronger effect = lower value): 1.03 (inactive) | normalized growth (S. cerevisiae deletion strains, locus YNL197C, strain WHI3, stronger effect = lower value): 1.01 (inactive) | normalized growth (S. cerevisiae deletion strains, locus YNL224C, strain SQS1, stronger effect = lower value): 1.02 (inactive) | normalized growth (S. cerevisiae deletion strains, locus YNL233W, strain BNI4, stronger effect = lower value): 0.985 (inactive) | normalized growth (S. cerevisiae deletion strains, locus YNL250W, strain rad50, stronger effect = lower value): 1.03 (inactive) | normalized growth (S. cerevisiae deletion strains, locus YNL271C, strain bni1, stronger effect = lower value): 1.05 (inactive) | normalized growth (S. cerevisiae deletion strains, locus YNL298W, strain CLA4, stronger effect = lower value): 1.04 (inactive) | normalized growth (S. cerevisiae deletion strains, locus YNL307C, strain MCK1, stronger effect = lower value): 0.794 (active) | normalized growth (S. cerevisiae deletion strains, locus YNL322C, strain KRE1, stronger effect = lower value): 1.02 (inactive) | normalized growth (S. cerevisiae deletion strains, locus YNR052C, strain pop2, stronger effect = lower value): 1.04 (inactive) | normalized growth (S. cerevisiae deletion strains, locus YOL006C, strain TOP1, stronger effect = lower value): 0.636 (inactive) | normalized growth (S. cerevisiae deletion strains, locus YOL012C, strain htz1): 0.667 (inactive) | normalized growth (S. cerevisiae deletion strains, locus YOL147C, strain pex11, stronger effect = lower value): 1.03 (inactive) | normalized growth (S. cerevisiae deletion strains, locus YOR061W, strain CKA2, stronger effect = lower value): 1.01 (inactive) | normalized growth (S. cerevisiae deletion strains, locus YOR069W, strain VPS5, stronger effect = lower value): 1.01 (inactive) | normalized growth (S. cerevisiae deletion strains, locus YOR083W, strain WHI5 (second series), stronger effect = lower value): 0.893 (inactive) | normalized growth (S. cerevisiae deletion strains, locus YOR136W, strain idh2, stronger effect = lower value): 1.03 (inactive) | normalized growth (S. cerevisiae deletion strains, locus YOR144C, strain elg1, stronger effect = lower value): 1.02 (inactive) | normalized growth (S. cerevisiae deletion strains, locus YOR184W, strain ser1, stronger effect = lower value): 0.979 (inactive) | normalized growth (S. cerevisiae deletion strains, locus YOR231W, strain MKK1, stronger effect = lower value): 1.06 (inactive) | normalized growth (S. cerevisiae deletion strains, locus YOR316C, strain cot1, stronger effect = lower value): 1.03 (inactive) | normalized growth (S. cerevisiae deletion strains, locus YPL055C, strain LGE1, stronger effect = lower value): 0.851 (inactive) | normalized growth (S. cerevisiae deletion strains, locus YPL241C, strain CIN2, stronger effect = lower value): 1.01 (inactive) and 1 (inactive) | normalized growth (S. cerevisiae deletion strains, locus YPL256C, strain CLN2, stronger effect = lower value): 1.08 (inactive) | normalized growth (S. cerevisiae deletion strains, locus YPR119W, strain clb2, stronger effect = lower value): 1.04 (inactive) | normalized growth (S. cerevisiae deletion strains, locus YPR141C, strain kar3, stronger effect = lower value): 1.03 (inactive) | normalized growth (S. cerevisiae deletion strains, locus YPR163C, strain tif3, stronger effect = lower value): 1 (inactive) | normalized growth (S. cerevisiae deletion strains, locus YPR167C, strain met16, stronger effect = lower value): 1.02 (inactive) | normalized growth (S. cerevisiae deletion strains, strain wtn01, stronger effect = lower value): 0.999 (inactive) | normalized growth (S. cerevisiae strains, strain wild type, stronger effect = lower value): 1.01 (inactive)
